Compounds with a hit are over-represented: about 3.8% of the library has one in this group of screens.
HSF-1 act: increases HSF-1 driven luciferase reporter signal | NIH3T3-HGL HSF-1 luciferase reporter, MG132, 8 h; 100% = twice DMSO control signal | activation, % at 9 µM | hit rate 1.7% among 300,000 | AID 504408;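 active means mean replicate activation of at least 50% with a set share of replicates each reaching 50%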;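 further: 0% = median of the neutral control wells and 100% = twice that signal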
pCIP destab: p/CIP protein destabilization; Q05BA5; F442A p/CIP-EGFP cells, EGFP fluorescence, 16 h; decrease of EGFP signal, % at 10 µM; hit rate 0.01% among 290,000;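 active means EGFP signal decrease of at least 30% at 10 µM or well 3 SD below plate mean, unless failing retest; inactive means the rest, including hits failing retest or dose response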
Target sequence (Q05BA5 1-1403): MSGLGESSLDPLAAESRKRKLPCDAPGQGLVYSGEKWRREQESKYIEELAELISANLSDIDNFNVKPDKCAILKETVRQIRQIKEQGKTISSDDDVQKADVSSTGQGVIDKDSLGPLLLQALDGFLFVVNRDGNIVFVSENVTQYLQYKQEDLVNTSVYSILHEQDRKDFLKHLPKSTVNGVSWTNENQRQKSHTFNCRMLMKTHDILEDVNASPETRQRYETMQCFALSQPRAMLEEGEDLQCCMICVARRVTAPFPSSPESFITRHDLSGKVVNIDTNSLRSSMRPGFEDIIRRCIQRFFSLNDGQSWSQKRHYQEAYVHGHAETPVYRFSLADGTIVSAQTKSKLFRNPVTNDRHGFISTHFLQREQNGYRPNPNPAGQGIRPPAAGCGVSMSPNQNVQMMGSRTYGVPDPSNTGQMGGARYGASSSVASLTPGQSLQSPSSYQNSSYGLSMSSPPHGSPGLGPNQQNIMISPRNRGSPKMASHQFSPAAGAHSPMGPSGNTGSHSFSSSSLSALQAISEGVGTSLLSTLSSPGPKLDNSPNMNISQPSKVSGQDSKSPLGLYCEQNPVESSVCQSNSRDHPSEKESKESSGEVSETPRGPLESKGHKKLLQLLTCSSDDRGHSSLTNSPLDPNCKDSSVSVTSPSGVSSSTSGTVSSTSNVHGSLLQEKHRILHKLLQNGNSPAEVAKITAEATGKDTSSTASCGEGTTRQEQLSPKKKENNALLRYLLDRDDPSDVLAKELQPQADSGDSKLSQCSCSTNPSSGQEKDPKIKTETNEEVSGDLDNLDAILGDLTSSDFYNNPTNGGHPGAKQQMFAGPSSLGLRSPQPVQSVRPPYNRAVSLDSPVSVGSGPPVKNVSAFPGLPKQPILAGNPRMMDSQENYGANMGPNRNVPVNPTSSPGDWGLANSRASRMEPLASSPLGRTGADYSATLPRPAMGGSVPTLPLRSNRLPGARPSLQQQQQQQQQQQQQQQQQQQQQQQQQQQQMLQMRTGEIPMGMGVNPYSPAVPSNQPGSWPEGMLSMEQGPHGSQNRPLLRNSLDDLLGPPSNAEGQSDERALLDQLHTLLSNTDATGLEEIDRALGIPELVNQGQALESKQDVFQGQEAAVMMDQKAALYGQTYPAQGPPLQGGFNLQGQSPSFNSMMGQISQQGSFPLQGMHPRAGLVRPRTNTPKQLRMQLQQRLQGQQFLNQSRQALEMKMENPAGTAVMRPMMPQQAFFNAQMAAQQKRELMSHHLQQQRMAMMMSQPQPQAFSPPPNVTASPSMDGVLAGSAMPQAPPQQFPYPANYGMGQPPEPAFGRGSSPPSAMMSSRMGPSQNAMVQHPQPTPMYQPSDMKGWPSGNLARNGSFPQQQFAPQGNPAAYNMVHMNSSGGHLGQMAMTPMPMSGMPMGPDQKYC
Hsp70 act: switches on Hsp70 transcription; HeLa Hsp70 promoter luciferase reporter, luminescence; scaled: vehicle 0, proteasome-inhibitor control 100%; activation, % at 10 µM; AID 1203; hit rate 0.04% among 200,000;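 active means activation above the mean across all tested compounds plus 3 SD, cutoff set per campaign, cut at about 5.5% in these data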;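 further: 100% = MG132 at 30 µM as the positive control and 0% = DMSO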
HSF1 inhib: HSF1 inhibition; NIH3T3-HGL HSE-luciferase, MG132-induced, luminescence 8 h; active compounds read low; activity change, negative = inhibition, % at 7.5 µM (by protocol); hit rate 0.77% among 300,000;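 active means more than half of replicate wells show activity change below -50%, luminescence cut by over half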;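 further: luciferase reports HSF-1 transcriptional activity via heat shock element; 0% = median of DMSO wells and -100% = zero luminescence signal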
HSP90 refold inh: blocks HSP90-mediated luciferase refolding in reticulocyte lysate. Rabbit reticulocyte lysate, luciferase refolding luminescence, 3 h. inhibition, % at 5.6 µM. AID 1789. hit rate 0.91% among 290,000;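 active means inhibition above the screen-wide mean plus 3 SD, computed separately per campaign, cut at about 16% in these data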;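 further: 0% = DMSO wells and 100% = 60 µM geldanamycin wells; inhibitors lower the luminescence because luciferase stays unfolded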
NALP1 yeast inh: blocks the NALP1 inflammasome reconstituted in yeast; inhibition, % at 10 µM; S. cerevisiae NALP1/ASC/caspase-1 growth, X-gal OD620, 72 h; AID 2071; hit rate 0.61% among 280,000; in the data active means inhibition mostly above about 24%, no sharp cut-off; inactive means mostly below about 32%
The depositor's hits bear a star.

`Cn1c(/C=N/Nc2nc3ccccc3[nH]2)nc2ccccc21` gave HSF-1 act 20.6, pCIP destab -1.0, Hsp70 act 0.7, HSF1 inhib 9.7, HSP90 refold inh 8.6 and NALP1 yeast inh -13.5.
`N#Cc1cn(-c2cccc(C(F)(F)F)c2)c(=O)[nH]c1=O` gave HSF-1 act 5.4, pCIP destab -2.2, HSF1 inhib -2.0, HSP90 refold inh 6.6 and NALP1 yeast inh 5.8.
For C1CCC(Nc2nnnn2C2CCCCC2)CC1 the results were HSF-1 act -65.2, pCIP destab -2.0, Hsp70 act -0.2, HSF1 inhib -59.0*, HSP90 refold inh -0.1 and NALP1 yeast inh 21.8.
COc1ccc(NC(=O)CN(c2ccccc2F)S(=O)(=O)c2ccc(C)cc2)cc1 was read as HSF-1 act 18.3, pCIP destab -5.7, HSF1 inhib 11.6, HSP90 refold inh -1.0 and NALP1 yeast inh 29.3.
`CCOC(=O)c1ccc(NC(=O)Cn2ncc(Cl)c(Cl)c2=O)cc1` gave HSF-1 act -94.2, pCIP destab 2.0, Hsp70 act 5.8*, HSF1 inhib -93.5*, HSP90 refold inh 3.0 and NALP1 yeast inh 19.5.
O=C(Oc1ccccc1Cl)c1ccc(-n2cncn2)nc1 was read as HSF-1 act -91.8, pCIP destab -15.3, Hsp70 act 0.5, HSF1 inhib -89.4*, HSP90 refold inh -0.4 and NALP1 yeast inh -3.2.
Cc1c(CCOC(=O)CC23CC4CC(CC(C4)C2)C3)sc[n+]1CC(=O)c1ccccc1 was read as HSF-1 act 9.9, pCIP destab -2.8, Hsp70 act -0.4, HSF1 inhib 11.0, HSP90 refold inh 7.2 and NALP1 yeast inh 34.7*.
Screening CCOc1ccc(NC(=S)N2CCN(C/C=C/c3ccccc3)CC2)cc1 returned HSF-1 act -10.9, pCIP destab -5.4, Hsp70 act 0.2, HSF1 inhib -16.7, HSP90 refold inh -0.4 and NALP1 yeast inh 5.1.
`C[C@H](NC(=O)N1CCn2c1nc1ccccc12)C(=O)N1CCCCC1` gave HSF-1 act -0.7, pCIP destab -4.4, HSF1 inhib 3.7, HSP90 refold inh -4.5 and NALP1 yeast inh -5.2.
`Clc1ccccc1OCc1nc(-c2ccccn2)no1` gave HSF-1 act 59.8*, pCIP destab -4.0, Hsp70 act 0.3, HSF1 inhib 28.1, HSP90 refold inh 7.7 and NALP1 yeast inh 6.2.
Clc1ccccc1-c1nc(-c2ccncc2)no1 was read as HSF-1 act 28.1, pCIP destab -0.4, HSF1 inhib 24.4, HSP90 refold inh 0.8 and NALP1 yeast inh 0.7.
For CC(NC(=O)c1ccc(Br)cc1)c1ccc2c(c1)CCCC2 (stereo not drawn) the results were HSF-1 act 5.1, pCIP destab -0.2, Hsp70 act -0.3, HSF1 inhib 3.2, HSP90 refold inh 4.6 and NALP1 yeast inh 34.5.
Cc1ccc(C(=O)NCCCN2CCOCC2)c(C)c1 was read as HSF-1 act -9.4, pCIP destab 4.4, HSF1 inhib -7.3, HSP90 refold inh 1.3 and NALP1 yeast inh 9.7.
Screening CCOC(=O)C1CCCN(C(=O)c2cc(S(=O)(=O)N3CCCCC3)ccc2C)C1 (stereo not drawn) returned HSF-1 act 8.7, pCIP destab -10.4, HSF1 inhib 7.4, HSP90 refold inh 1.6 and NALP1 yeast inh 24.5.
COC(=O)c1sccc1N/N=C/c1cccc(Oc2ccccc2)c1 was read as HSF-1 act -53.2, pCIP destab 1.0, Hsp70 act 0.1, HSF1 inhib -38.7, HSP90 refold inh 16.9* and NALP1 yeast inh 24.4.
Screening CCOc1ccccc1CNCCNC(=O)c1nonc1N returned HSF-1 act 0.9, pCIP destab -9.5, HSF1 inhib -0.2 and HSP90 refold inh 16.3*.
Cc1cc2nc(-c3ccc(SCC(=O)N4CCc5ccccc54)nc3)[nH]c2cc1C was read as HSF-1 act 34.2, pCIP destab -5.5, Hsp70 act -0.2, HSF1 inhib 21.5, HSP90 refold inh -2.2 and NALP1 yeast inh 23.7*.
For CSc1ccc(C2NC(=O)c3ccccc3N2)cc1 (stereo not drawn) the results were HSF-1 act 68.6* and HSF1 inhib 45.5.
Screening Cc1ccc(-c2cc(C(=O)NCCCN3CCOCC3)no2)cc1 returned HSF-1 act -79.4, pCIP destab 2.6, Hsp70 act -0.3, HSF1 inhib -76.0*, HSP90 refold inh 5.7 and NALP1 yeast inh 23.2.
COc1cccc2cc(C(=O)CS(=O)(=O)c3ccc(C(C)(C)C)cc3)c(=O)oc12 was read as HSF-1 act 2.2, pCIP destab 6.1, HSF1 inhib -3.4, HSP90 refold inh 0.4 and NALP1 yeast inh 21.2.
Screening OCCN1CCN(c2nc(NCc3ccco3)c3ccccc3n2)CC1 returned HSF-1 act 15.3, pCIP destab -0.3, Hsp70 act -0.5, HSF1 inhib -10.7, HSP90 refold inh 2.3 and NALP1 yeast inh -59.4.
`BrC(/C=N/Nc1nc(N2CCOCC2)nc(N2CCOCC2)n1)=C/c1ccccc1` gave HSF-1 act 64.2*, pCIP destab -28.7, Hsp70 act -0.2, HSF1 inhib 46.7, HSP90 refold inh 1.3 and NALP1 yeast inh -2.6.
Screening O=C(CSc1nnc(-c2ccc(F)cc2)n1CC1CCCO1)NCc1ccco1 (stereo not drawn) returned HSF-1 act -14.8, pCIP destab 1.4, HSF1 inhib -5.2, HSP90 refold inh -1.5 and NALP1 yeast inh 20.2.
Screening COc1ccc(N2CCN(C(=O)Cc3ccc(-n4c(=O)[nH]c5ccccc5c4=O)cc3)CC2)cc1 returned HSF-1 act -68.8, pCIP destab -5.6, Hsp70 act -0.2, HSF1 inhib -57.6*, HSP90 refold inh -2.9 and NALP1 yeast inh 0.8.
COc1cccc2oc3ccc(C#Cc4ccccn4)cc3c(=O)c12 was read as HSF-1 act 61.3*, pCIP destab -18.1, HSF1 inhib 34.3, HSP90 refold inh 16.6* and NALP1 yeast inh 27.0.
Screening Cc1ccc(C(=O)NN2C(=O)C3C(C2=O)C2C=CC3C23CC3)cc1 (stereo not drawn) returned HSF-1 act 4.9, pCIP destab -6.4, Hsp70 act -0.1, HSF1 inhib -0.4, HSP90 refold inh -0.7 and NALP1 yeast inh 3.9.
Screening CCOC(=O)c1c(C)[nH]c(C(=O)OCc2ccccc2)c1C returned HSF-1 act 61.5*, pCIP destab -10.2, HSF1 inhib 45.9, HSP90 refold inh 2.7 and NALP1 yeast inh 17.4.
For COc1ccc2[nH]c(=O)c(-c3nnn(-c4ccc(Cl)nc4)n3)cc2c1 the results were HSF-1 act 1.0 and HSF1 inhib -6.5.
For O=C(CCC1CCCNC1)c1ccccc1 (stereo not drawn) the results were HSF-1 act -75.3, pCIP destab 7.0, HSF1 inhib -70.3*, HSP90 refold inh -2.7 and NALP1 yeast inh 16.4.
`Cc1ccccc1CCNC(=O)C1CCN(S(=O)(=O)c2ccc(-n3cnnn3)cc2)CC1` gave HSF-1 act -8.5, pCIP destab -5.3, Hsp70 act 0.1, HSF1 inhib -1.5, HSP90 refold inh 2.0 and NALP1 yeast inh 31.3*.
